# Measurements reported in the supplement of paper PMC10849652.
# Targets with a hit are over-represented here; the source holds about 7,900 in all. About 0.6% of all pairs of compound and target were hits. A number with no mark means an inactive call.
# Assays:
# Assay in all cases: log2 fold change, soluble protein after heating vs DMSO (PISA); higher = thermal stabilisation; K562 cells, 10 uM, 30 min; active = over 0.2 and 3.5 SD of the protein, either way, in both replicates (recomputed)
# IRAK-1-4 Inhibitor I = compound: C1COCCN1CCN2C3=CC=CC=C3N=C2NC(=O)C4=CC(=CC=C4)[N+](=O)[O-] [IRAK-1-4 Inhibitor I]
# Procedure, shortened: (§1)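 K562 cells at 2×10^6 cells/mL were exposed to 10 μM compound for 30 min, then aliquots were heated for 3 min across 48°C-58°C, pooled, and extracted in PBS containing 0.5% NP-40 at 4°C. The supernatant after 21,000xg for 90 min was taken as soluble protein and measured by TMTpro 16plex LC-MS/MS with channel sums equalised. Thermal stability is reported relative to control samples, with values from duplicates. Fold changes are given on a log2 scale.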
# ibrutinib = compound: C=CC(=O)N1CCC[C@@H](n2nc(-c3ccc(Oc4ccccc4)cc3)c3c(N)ncnc32)C1 [ibrutinib]
# Procedure, shortened: as §1
# [1] = compound: CC(=O)c1cnc2ccc(-c3cc(Cl)c(O)c(Cl)c3)nc2c1N[C@H]1CC[C@H](CN(C)C)CC1
# Procedure, shortened: as §1
# ralimetinib = compound: CC(C)(C)Cn1c(N)nc2ccc(-c3[nH]c(C(C)(C)C)nc3-c3ccc(F)cc3)nc21 [ralimetinib]
# Procedure, shortened: as §1
# [2] = compound: CC(C)(O)CC(=O)NCCn1ccc2ncnc(Nc3ccc(Oc4cccc(C(F)(F)F)c4)c(Cl)c3)c21
# Procedure, shortened: as §1
# [3] = compound: CC(C)C1=C2N=C(C=C(N2N=C1)NCC3=CC=CC=C3)NCCCCCCN
# Procedure, shortened: as §1
# [4] = compound: CC(C)C[C@@H](C=O)NC(=O)[C@H](CC(C)C)NC(=O)[C@H](CC(C)C)NC(=O)OCc1ccccc1
# Procedure, shortened: as §1
# pinometostat = compound: CC(C)N(C[C@H]1O[C@@H](n2cnc3c(N)ncnc32)[C@H](O)[C@@H]1O)[C@H]1C[C@@H](CCc2nc3cc(C(C)(C)C)ccc3[nH]2)C1 [pinometostat]
# Procedure, shortened: as §1
# [5] = compound: CC1=C(C(CC(=O)N1)C2=CC=C(C=C2)C(F)(F)F)C(=O)NC3=C(C=C4C(=C3)C=NN4)F
# Procedure, shortened: as §1
# [6] = compound: CC1=C(C2=C(C=C1)C(=O)C3=CC=CC=C3N2CCCN)C
# Procedure, shortened: as §1
# [7] = compound: CC1=C(C=C(C=C1)NC(=O)C2=CC(=CC=C2)C(C)(C)C#N)NC3=CC4=C(C=C3)N=CN(C4=O)C
# Procedure, shortened: as §1
# [8] = compound: CC1=C(C=C(C=C1)NC(=O)C2=CC(=CC=C2)N(C)C)NC(=O)C3=CC=C(C=C3)O
# Procedure, shortened: as §1
# [9] = compound: CC1=CC=C(C=C1)SC2=C3C=C(SC3=CN=C2)C(=O)N
# Procedure, shortened: as §1
# [10] = compound: CC1=NC(=CC=C1)C2=C(N=C(N2)C(C)(C)C)C3=CC4=NC=CN=C4C=C3
# Procedure, shortened: as §1
# Nexturastat A = compound: CCCCN(Cc1ccc(C(=O)NO)cc1)C(=O)Nc1ccccc1 [Nexturastat A]
# Procedure, shortened: as §1
# vemurafenib = compound: CCCS(=O)(=O)Nc1ccc(F)c(C(=O)c2c[nH]c3ncc(-c4ccc(Cl)cc4)cc23)c1F [vemurafenib]
# Procedure, shortened: as §1
# [11] = compound: CCCS(=O)(=O)Nc1ccc(F)c(C(=O)c2c[nH]c3ncc(Cl)cc23)c1F
# Procedure, shortened: as §1
# [12] = compound: CCCc1cc(C)[nH]c(=O)c1CNC(=O)c1cc(-c2ccnc(N3CCN(C)CC3)c2)cc2c1cnn2C(C)C
# Procedure, shortened: as §1
# givinostat = compound: CCN(CC)Cc1ccc2cc(COC(=O)Nc3ccc(C(=O)NO)cc3)ccc2c1 [givinostat]
# Procedure, shortened: as §1
# barasertib = compound: CCN(CCCOc1ccc2c(Nc3cc(CC(=O)Nc4cccc(F)c4)[nH]n3)ncnc2c1)CCOP(=O)(O)O [barasertib]
# Procedure, shortened: as §1
# Chain of UniProt P02545 (P02545 whole entry, looked up): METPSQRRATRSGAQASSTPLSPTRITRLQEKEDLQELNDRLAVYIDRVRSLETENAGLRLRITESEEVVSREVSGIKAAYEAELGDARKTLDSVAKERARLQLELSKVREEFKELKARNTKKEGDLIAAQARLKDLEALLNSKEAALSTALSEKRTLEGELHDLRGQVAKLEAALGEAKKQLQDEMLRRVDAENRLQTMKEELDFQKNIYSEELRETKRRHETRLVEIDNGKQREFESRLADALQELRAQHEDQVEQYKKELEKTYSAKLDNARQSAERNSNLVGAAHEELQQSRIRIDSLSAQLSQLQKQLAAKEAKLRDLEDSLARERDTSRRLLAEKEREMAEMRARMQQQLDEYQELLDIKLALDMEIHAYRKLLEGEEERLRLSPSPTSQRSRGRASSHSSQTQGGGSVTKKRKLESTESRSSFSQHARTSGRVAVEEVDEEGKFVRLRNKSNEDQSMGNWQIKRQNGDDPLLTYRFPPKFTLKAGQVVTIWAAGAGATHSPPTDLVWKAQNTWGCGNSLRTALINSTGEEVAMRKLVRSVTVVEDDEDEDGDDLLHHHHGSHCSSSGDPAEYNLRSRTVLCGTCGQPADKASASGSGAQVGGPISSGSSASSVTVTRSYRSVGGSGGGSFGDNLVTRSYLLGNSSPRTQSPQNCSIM
# Chain of UniProt O43766 (O43766 whole entry, looked up): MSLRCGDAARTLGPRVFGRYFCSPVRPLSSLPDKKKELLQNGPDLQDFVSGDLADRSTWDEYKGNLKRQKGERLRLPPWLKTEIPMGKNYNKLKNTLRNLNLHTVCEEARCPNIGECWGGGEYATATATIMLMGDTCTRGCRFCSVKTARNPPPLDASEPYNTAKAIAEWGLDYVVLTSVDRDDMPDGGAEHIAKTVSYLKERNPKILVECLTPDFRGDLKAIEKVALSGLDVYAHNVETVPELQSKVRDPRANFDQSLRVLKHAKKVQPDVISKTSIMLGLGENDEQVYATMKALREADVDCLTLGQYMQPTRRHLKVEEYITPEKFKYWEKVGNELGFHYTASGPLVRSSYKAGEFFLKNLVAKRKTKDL
# Chain of UniProt P48449 (P48449 whole entry, looked up): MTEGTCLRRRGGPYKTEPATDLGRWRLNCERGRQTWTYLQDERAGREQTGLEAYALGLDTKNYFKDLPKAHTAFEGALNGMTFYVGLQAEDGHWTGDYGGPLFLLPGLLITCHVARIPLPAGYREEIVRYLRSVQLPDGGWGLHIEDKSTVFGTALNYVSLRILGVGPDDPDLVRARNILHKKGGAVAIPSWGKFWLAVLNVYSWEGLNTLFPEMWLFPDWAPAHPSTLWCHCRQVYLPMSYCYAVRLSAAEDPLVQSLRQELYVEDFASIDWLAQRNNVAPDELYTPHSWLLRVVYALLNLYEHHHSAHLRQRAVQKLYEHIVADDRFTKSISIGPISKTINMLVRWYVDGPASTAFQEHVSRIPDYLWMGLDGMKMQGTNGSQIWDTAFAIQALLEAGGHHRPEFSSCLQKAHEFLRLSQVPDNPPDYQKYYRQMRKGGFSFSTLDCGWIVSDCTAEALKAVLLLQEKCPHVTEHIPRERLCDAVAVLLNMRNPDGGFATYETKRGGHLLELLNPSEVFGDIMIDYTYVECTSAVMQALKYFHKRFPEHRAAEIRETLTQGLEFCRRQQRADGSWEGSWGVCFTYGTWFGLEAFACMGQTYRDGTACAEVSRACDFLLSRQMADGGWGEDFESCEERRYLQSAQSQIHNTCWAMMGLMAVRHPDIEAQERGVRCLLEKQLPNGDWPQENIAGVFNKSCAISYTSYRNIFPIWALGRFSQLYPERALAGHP
# Chain of UniProt Q96LU5 (Q96LU5 whole entry, looked up): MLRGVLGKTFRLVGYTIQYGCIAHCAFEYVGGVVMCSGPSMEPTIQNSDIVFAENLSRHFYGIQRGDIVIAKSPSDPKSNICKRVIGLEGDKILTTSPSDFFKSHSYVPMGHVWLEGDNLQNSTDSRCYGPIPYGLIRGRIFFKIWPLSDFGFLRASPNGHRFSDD
# Chain of UniProt O14880 (O14880 whole entry, looked up): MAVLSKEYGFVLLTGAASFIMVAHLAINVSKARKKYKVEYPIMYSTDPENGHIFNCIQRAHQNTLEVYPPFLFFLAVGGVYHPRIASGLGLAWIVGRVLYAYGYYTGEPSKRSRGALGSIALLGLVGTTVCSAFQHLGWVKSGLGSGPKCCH
# Chain of UniProt Q14653 (Q14653 whole entry, looked up): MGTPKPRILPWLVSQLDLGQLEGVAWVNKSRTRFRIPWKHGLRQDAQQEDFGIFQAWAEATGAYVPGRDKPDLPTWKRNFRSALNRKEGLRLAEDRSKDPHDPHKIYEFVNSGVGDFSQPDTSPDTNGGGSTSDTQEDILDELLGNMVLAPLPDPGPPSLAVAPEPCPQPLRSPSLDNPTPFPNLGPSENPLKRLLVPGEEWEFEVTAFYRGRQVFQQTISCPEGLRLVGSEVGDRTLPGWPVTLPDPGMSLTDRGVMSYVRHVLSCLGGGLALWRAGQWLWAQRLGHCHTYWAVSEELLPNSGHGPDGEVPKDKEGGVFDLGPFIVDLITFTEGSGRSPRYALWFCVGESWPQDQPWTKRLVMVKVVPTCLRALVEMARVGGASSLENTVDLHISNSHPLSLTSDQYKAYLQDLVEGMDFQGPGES
# Chain of UniProt Q9H9P8 (Q9H9P8 whole entry, looked up): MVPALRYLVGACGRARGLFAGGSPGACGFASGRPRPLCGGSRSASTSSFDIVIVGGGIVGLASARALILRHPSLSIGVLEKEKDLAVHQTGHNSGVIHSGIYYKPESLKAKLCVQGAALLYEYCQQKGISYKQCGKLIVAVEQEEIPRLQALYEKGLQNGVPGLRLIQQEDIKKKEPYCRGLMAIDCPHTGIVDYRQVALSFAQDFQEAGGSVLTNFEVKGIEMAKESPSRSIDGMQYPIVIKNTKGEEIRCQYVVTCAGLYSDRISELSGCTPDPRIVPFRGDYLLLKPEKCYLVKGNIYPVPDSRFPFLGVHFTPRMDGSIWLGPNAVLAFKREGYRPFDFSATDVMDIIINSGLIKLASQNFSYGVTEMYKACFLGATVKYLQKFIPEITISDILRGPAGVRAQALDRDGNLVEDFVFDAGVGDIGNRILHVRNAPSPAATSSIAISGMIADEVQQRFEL
# Chain of UniProt Q9Y2X0 (Q9Y2X0 whole entry, looked up): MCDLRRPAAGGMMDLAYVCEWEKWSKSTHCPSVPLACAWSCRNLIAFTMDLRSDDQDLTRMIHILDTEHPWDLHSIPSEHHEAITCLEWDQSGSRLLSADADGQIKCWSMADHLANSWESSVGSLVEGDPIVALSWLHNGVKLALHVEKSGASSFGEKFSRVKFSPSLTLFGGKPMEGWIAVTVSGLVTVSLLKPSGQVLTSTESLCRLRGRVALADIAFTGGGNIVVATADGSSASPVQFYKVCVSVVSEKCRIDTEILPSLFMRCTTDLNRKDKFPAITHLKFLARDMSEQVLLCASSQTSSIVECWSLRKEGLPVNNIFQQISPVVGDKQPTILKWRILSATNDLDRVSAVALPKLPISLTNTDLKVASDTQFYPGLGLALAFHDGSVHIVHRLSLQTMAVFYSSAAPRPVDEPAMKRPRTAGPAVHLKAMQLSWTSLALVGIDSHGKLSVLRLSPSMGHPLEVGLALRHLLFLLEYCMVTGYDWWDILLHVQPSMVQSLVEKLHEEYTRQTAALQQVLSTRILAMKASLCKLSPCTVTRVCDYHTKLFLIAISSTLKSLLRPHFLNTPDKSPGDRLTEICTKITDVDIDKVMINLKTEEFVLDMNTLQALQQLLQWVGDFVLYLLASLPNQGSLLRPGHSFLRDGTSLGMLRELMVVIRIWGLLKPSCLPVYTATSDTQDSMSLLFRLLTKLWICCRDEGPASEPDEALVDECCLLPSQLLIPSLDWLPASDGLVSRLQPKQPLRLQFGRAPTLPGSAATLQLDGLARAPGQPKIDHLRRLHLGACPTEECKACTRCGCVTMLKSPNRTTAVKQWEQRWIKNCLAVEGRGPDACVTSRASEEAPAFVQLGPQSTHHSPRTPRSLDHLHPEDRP
# Chain of UniProt Q9UIQ6 (Q9UIQ6 whole entry, looked up): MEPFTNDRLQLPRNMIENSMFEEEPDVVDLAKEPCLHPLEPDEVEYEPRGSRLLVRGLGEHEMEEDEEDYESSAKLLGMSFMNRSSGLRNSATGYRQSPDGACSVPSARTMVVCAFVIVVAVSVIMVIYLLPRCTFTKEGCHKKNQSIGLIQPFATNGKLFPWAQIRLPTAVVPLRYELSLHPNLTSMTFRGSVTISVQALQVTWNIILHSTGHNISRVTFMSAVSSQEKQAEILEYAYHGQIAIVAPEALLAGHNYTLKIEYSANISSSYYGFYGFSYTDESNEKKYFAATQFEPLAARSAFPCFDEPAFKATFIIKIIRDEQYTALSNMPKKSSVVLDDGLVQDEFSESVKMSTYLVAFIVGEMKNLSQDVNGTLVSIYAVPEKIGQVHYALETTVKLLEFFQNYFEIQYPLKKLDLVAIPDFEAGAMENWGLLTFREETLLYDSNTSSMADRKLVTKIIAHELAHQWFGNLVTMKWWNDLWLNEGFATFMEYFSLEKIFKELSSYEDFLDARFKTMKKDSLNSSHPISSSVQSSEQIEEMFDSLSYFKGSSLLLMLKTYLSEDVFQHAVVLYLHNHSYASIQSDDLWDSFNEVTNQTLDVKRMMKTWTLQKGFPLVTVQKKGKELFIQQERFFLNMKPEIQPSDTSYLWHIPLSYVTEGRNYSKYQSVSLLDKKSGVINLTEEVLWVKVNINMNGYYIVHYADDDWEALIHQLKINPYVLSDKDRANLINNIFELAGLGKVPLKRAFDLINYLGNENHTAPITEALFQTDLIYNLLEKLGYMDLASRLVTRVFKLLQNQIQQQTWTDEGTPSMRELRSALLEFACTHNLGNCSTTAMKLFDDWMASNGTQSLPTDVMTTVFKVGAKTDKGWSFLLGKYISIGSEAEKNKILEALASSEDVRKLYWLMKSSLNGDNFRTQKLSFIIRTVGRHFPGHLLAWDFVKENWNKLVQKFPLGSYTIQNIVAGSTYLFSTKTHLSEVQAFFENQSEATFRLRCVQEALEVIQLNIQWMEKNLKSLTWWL
Target,log2 fold change (IRAK-1-4 Inhibitor I),log2 fold change (ibrutinib),log2 fold change [1],log2 fold change (ralimetinib),log2 fold change [2],log2 fold change [3],log2 fold change [4],log2 fold change (pinometostat),log2 fold change [5],log2 fold change [6],log2 fold change [7],log2 fold change [8],log2 fold change [9],log2 fold change [10],log2 fold change (Nexturastat A),log2 fold change (vemurafenib),log2 fold change [11],log2 fold change [12],log2 fold change (givinostat),log2 fold change (barasertib)
LSR (UniProt Q86X29),0.053,0.006,-0.139,-0.009,0.058,0.093,0.086,-0.046,-0.035,-0.008,-0.051,0.016,-0.05,-0.05,-0.074,-0.028,-0.061,-0.019,-0.046,-0.016
MGST3 (UniProt O14880),0.115,0.042,0.036,0.062,0.041,0.073,0.006,-0.025,0.011,-0.014,-0.029,0.005,0,-0.049,0.015,-0.037,-0.011,-0.057,0.003,0.003
LIAS (UniProt O43766),0.029,0.005,0.101,-0.212,-0.003,-0.023,0.131,-0.011,0.003,-0.01,-0.044,0.119,-0.128,-0.002,-0.057,-0.013,-0.13,-0.01,-0.06,-0.001
LSS (UniProt P48449),-0.119,-0.087,-0.084,0.147,0.099,0.199,0.077,-0.116,-0.022,-0.195,-0.032,-0.122,-0.071,0.054,0.012,0.03,0.073,0,0.766 (active),0.382
IRF2BPL (UniProt Q9H1B7),0.031,0.038,0.008,0.013,-0.18,0.076,0.063,-0.206,0.044,0.093,0.013,-0.006,0.015,0.068,0.038,0.014,0.049,0.008,0.05,-0.044
MFN2 (UniProt O95140),-0.033,0.03,-0.055,-0.014,0.009,-0.479 (active),0.032,-0.017,-0.022,0.049,-0.021,-0.029,0.018,0.009,-0.022,0.019,0.064,-0.004,0.01,0.025
IMMP1L (UniProt Q96LU5),0.006,0.043,0.002,0.031,0.03,0.026,0.112,-0.033,0.06,0.199,0.003,0.067,0.008,-0.029,-0.085,-0.055,-0.031,0.273,-0.048,-0.024
LMNA (UniProt P02545),0.006,-0.023,-0.18,-0.058,0.115,0.076,0,-0.057,0.005,-0.017,-0.023,0.095,-0.026,-0.002,-0.022,0.088,0.014,-0.027,0.014,-0.004
L2HGDH (UniProt Q9H9P8),0.095,0.028,-0.065,0.003,-0.092,-0.069,-0.026,0,-0.018,0.029,0.03,0.009,0.021,-0.046,-0.102,0.015,-0.042,-0.081,-0.016,0.011
MED16 (UniProt Q9Y2X0),0,0.003,-0.358 (active),0.033,-0.029,-0.008,0.064,0.112,-0.019,0.17,-0.025,-0.044,-0.046,0.036,0.162,-0.017,0.046,0.014,0.076,-0.03
LARP4 isoform 4 (UniProt Q71RC2),-0.091,0.037,-0.128,0.068,0.046,-0.19,0.059,0.114,0.133,-0.054,0.066,0.005,-0.041,-0.002,0.251,-0.017,0.018,0.054,0.04,-0.053
LNPEP (UniProt Q9UIQ6),0.015,0.021,-0.021,0.005,-0.02,0.014,0,-0.018,0.001,0.016,0.018,0.03,0.01,-0.009,-0.051,-0.013,0.015,0.008,0.014,-0.009
MAP2K2 (UniProt P36507),0.045,0.012,-0.496 (active),0.105,-0.065,-0.02,0.056,0.003,0.011,-0.001,-0.018,0.013,0.009,0.028,-0.001,-0.008,-0.002,0.17,0.014,0.011
LARP1 (UniProt Q6PKG0),-0.131,0.009,-0.059,0.031,0,-0.088,0.036,0.109,0.021,-0.303 (active),0.01,0.032,-0.035,0.029,0.142,-0.033,-0.03,0.046,0.012,-0.006
MCU (UniProt Q8NE86),0.06,-0.026,-0.036,-0.042,-0.108,-0.122,-0.026,0.03,0.025,0.017,0,0.051,0.094,0.002,0.002,0.026,0.022,-0.075,0.013,0.014
IRF3 (UniProt Q14653),0.002,0.13,-0.019,-0.037,0,-0.065,-0.015,-0.002,0.04,0.02,0.18,-0.081,0.011,0.077,-0.046,0.074,0.098,0.011,0.031,-0.015
